Results with a measured potency or affinity are listed apart. Unmarked numbers belong to inactive results.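 How the source made its calls: active means mean inhibition of cell viability at 10 µM of at least 40% (some results past the limit were not filed as active); inactive means the rest.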
Experiment: DLD-1 cell viability reduction – luminescence, round 1, cytotoxicity control for KLF5 inhibitor project, late-stage follow-up (AID 485338)
Conditions: DLD-1 viability, CellTiter-Glo ATP luminescence; series mostly up to 20 µM; inhibition of viability: at the top concentration

SMILES	inhibition of viability
COC(=O)c1ccc2nc(Nc3nc4ccc(F)cc4s3)sc2c1	44.6%
Cc1ccc2nc(NC(=O)CCCc3nc4ccccc4s3)sc2c1	11.9%
CCOC(=O)c1sc(NC(=O)c2ccc3ncsc3c2)nc1C	16.3% [at 10 µM]
CCCc1ccc(-c2ccc(/C=C/C(=O)O)cc2)nc1	-3.09%

From PubChem BioAssay AID485338 (The Scripps Research Institute Molecular Screening Center, 2010)
